The source of these data is PubChem BioAssay (NCI).

About 83,000 compounds went through this panel and 20% of them were active in at least one assay; those are over-represented in the sample as a whole.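 Interpretation: 100, growth as untreated; towards 0, rising growth inhibition; 0, no net growth; 0 to -100, cell death. Compounds scoring below 10 were considered active.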 Values without a mark were called inactive. Active and inactive are the calls of the source.

The subject of the assay is SK-MEL-2 melanoma. Briefly: NCI-60 one-dose screen, 48 h (100 = growth as untreated, 0 = no growth, -100 = all killed). The conditions noted are these: 10 µM unless noted.
For `CCCCCOc1ccc(/C=N/Nc2cc(C)nc3ccc(Br)cc23)cc1`, the growth is 105%.
To `COc1ccc(OC)c(/C=C/[C@H]2O[C@@H](C)[C@H](O)[C@@H]2O)c1` belongs 91.2%; to `COc1ccc(C(=O)c2cc(C)c(OC)c(C)c2)c(OC)c1O`, 26.8%.
On to `C=C1C(=O)O[C@H]2[C@H]1CC/C(CNC(=O)/C=C/c1ccc(Br)cc1)=C\CC[C@@]1(C)O[C@@H]21`, for which the growth was -18% (active).
Regarding `O=C(c1ccccc1)N1N=C(c2ccc(-n3ccc(C(F)(F)F)n3)cc2)CC1c1ccc[nH]1` (stereo not given), the growth was 97.7%.
For `CS(=O)(=O)Nc1cc(-c2ccc3ncnc(Nc4ccc5[nH]ncc5c4)c3c2)cnc1Cl`, the growth was 63.1%.
The result for `Nc1ncc(C#Cc2cncc(NC(=O)c3cccc(C(F)(F)F)c3)c2)c2cccnc12` reads 5.81% (active); that for `CCOC(=O)Oc1c(OC)cc(C(=O)O[C@@H]2C[C@@H]3CN4CCc5c([nH]c6cc(OC)ccc56)[C@H]4C[C@@H]3[C@H](C(=O)OC)[C@H]2OC)cc1OC`, 105%.
In the case of `O=C1Nc2ccccc2/C1=C\c1cccc(/C=C2/C(=O)Nc3ccccc32)n1`, the growth is -34% (active).
Consider `NC(=O)CN1CCN(c2ccccc2Cl)CC1`, for which the growth was 92.4%.
`CSc1nnc2c(=O)n(C)c(=O)n(C)c2n1`: the growth is -28.8% (active).
As to `NC(=O)c1cccc(-c2ccccc2N2CCCCC2)c1`, the growth was 103%.
Regarding `COc1cnccc1-c1nc2ccc3[nH]ncc3c2c2c1CCCC2`, the growth is 81.2%.
As to `c1ccc(-c2nnc(Nc3ccc4c(c3)OCCO4)o2)c(NCc2ccncc2)c1`, the growth is 4.04% (active).
Regarding `CNC(=O)Nc1ccc(-c2nc(N3CCOCC3)nc3c2cnn3C2CCOCC2)cc1`, the growth was -23.8% (active).
Consider `O=C(N/N=C/c1ccc(O)c(O)c1)c1sc2ccccc2c1Cl`, for which the growth is -13.4% (active).
Turning to `COc1cc(C2CC(c3cccc(Nc4ccncc4)c3)=NN2c2ccccc2)cc(OC)c1OC` (stereo not given), the growth is 83.1%.
`Nc1ccccc1NC(=O)c1ccc(CN2CCC/C(=C\c3cccc(Cl)c3)C2=O)cc1`: the growth was 11.1%.
On to `C[C@H]1[C@H](C)CC[C@]2(CO)CC[C@]3(C)C(=CC[C@@H]4[C@@]5(C)CCCNC(C)(C)[C@@H]5CC[C@]43C)[C@H]12`, for which the growth was 13.1%.
The result for `O=c1[nH]nc(-c2ccc(Br)cc2)cc1Cc1ccc(O)cc1` reads 107%.
Take `CC1(C)CC[C@]2(C(=O)NCC#CCN3CCOCC3)CC[C@]3(C)C(=CC[C@@H]4[C@@]5(C)Cc6c([nH]c7ccccc67)C(C)(C)[C@@H]5CC[C@]43C)[C@@H]2C1`: the growth is 94.6%.
`COc1ccc(C(=O)/C=C/c2cn(Cc3ccc(Cl)cc3)c3ccccc23)cc1`: the growth was 74.6%.
For the molecule `COC(=O)CCCCCCCCC1(C)C=CC(C(C)O)=CC1` (stereo not given), the growth was 104%.
For `COc1ccc(-c2nn(Cc3ccccc3)c3c2-c2oncc2CC3)cc1OC`, the growth was 125%.
Consider `COc1ccc(CNC(=O)COc2ccc(/C=N/Nc3nc4ccccc4s3)cc2)cc1`, for which the growth was 63.9%.
